Compounds with a hit are over-represented: about 6.1% of the library has one in this group of screens.
D3 ag – qHTS of D3 Dopamine Receptor Agonist: qHTS; max activation, %; D3R DiscoveRx beta-arrestin cells, luminescence, 90 min; actives 0.58% (n = 410,000); D(3) dopamine receptor (Homo sapiens), P35462; in the data active = max activation above about 30%; also: 0% is about no effect
Target sequence (P35462 whole entry, looked up): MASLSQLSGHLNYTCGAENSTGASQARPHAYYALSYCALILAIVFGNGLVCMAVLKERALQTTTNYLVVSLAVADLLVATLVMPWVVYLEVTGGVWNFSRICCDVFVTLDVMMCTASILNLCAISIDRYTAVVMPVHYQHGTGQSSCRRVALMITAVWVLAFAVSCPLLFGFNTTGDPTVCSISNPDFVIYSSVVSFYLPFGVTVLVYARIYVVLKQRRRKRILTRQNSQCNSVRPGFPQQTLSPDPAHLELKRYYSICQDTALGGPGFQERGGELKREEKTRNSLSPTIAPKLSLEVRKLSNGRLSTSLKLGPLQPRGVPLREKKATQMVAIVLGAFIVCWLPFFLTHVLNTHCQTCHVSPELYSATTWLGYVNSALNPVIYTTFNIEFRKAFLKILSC
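Cells at 1500/well, incubated overnight, then treated with pinned compounds (dopamine as control) for 90 min at 37 degrees C. DiscoveRx reagent added for 30 - 60 minutes at room temperature; luminescence read.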
D3 antag – qHTS of D3 Dopamine Receptor Antagonist: qHTS. D(3) dopamine receptor (Homo sapiens), P35462. D3R cells, DiscoveRx beta-arrestin luminescence, antagonist mode; active compounds read low. max response, negative = inhibition, %. actives 2.5% (n = 360,000); in the data active = max response below about -50%; also: % is scaled to controls: 0 for no effect and ±100 for the full control effect
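Cells expressing the human receptor were seeded at 1500 cells/well, incubated overnight at 37 degrees C in 5% CO2, then exposed to library compounds with dopamine controls for 90 minutes at 37 degrees C before luminescent detection.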
D1 antag – Antagonist of Human D 1 Dopamine Receptor: qHTS; D(1A) dopamine receptor (Homo sapiens), P21728; HEK293 TREx D1 cells, calcium flux, dopamine EC80; active compounds read low; activity change, negative = inhibition, % at 10 µM; actives 3.2% (n = 360,000); in the data active = activity change below about -30%; also: % is scaled to controls: 0 for no effect and ±100 for the full control effect
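Inducible Hek293 Trex D1 cells (tetracycline, overnight, 30 C). Calcium dye 30–90 min RT. Antagonist mode: EC80 dopamine added after 180 s compound read.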
D1 ag – Allosteric Agonists of the Human D1 Dopamine Receptor: qHTS; D(1A) dopamine receptor (Homo sapiens), P21728; HEK293 T-REx D1 cells, calcium flux, agonist mode; activation, % at 2 µM; actives 1% (n = 360,000); AID 504660, 2011; in the data active = activation above about 30%; also: 0% is about no effect
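Tetracycline-induced HEK293 TREx D1 cells, force-coupled to calcium signalling, were dye-loaded with a no-wash calcium kit. Compound was pin-added after a 10 s baseline. Fluorescence was read kinetically at 1 cycle/s for 180 s, with calcium rises flagged as agonism.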
D1 potentiator – Potentiators of Human D1 Dopamine Receptor: qHTS. D(1A) dopamine receptor (Homo sapiens), P21728. HEK293 TREx D1 cells, calcium flux, dopamine EC20 potentiation. potentiation, % at 10 µM. actives 0.036% (n = 360,000). AID 504651, 2011; in the data active = potentiation above about 30%; also: 0% is about no effect
Numbers without * were called inactive; / = not tested or not shown.

SMILES | D3 ag | D3 antag | D1 antag | D1 ag | D1 potentiator
COc1ccc(Br)cc1/C=N/NC(=O)c1cc(OC)c(OC)c(OC)c1 | 2.1 | 32.5 | -6.7 | 3.0 | -4.4
Cc1cc(C)n(-c2ccc(C(=O)OC(C)C(=O)Nc3ccc(C(N)=O)cc3)cc2)n1 (stereo not given) | 10.0 | 10.6 | -31.0* | 4.2 | -4.4
COc1ccc(CN2C(=O)C(C)Nc3ncnc(N4CCN(c5ccccn5)CC4)c32)cc1 (stereo not given) | -58.0 | -148.7* | / | / | /
Cc1cccc(NC(=O)CN(C)S(=O)(=O)c2ccc3c(c2)c(=O)n(C)c(=O)n3C)c1C | -17.7 | / | 18.6 | 0.0 | 1.4
COc1ccccc1N1CCN(c2nc3ccc(C)cc3n3nnnc23)CC1 | -0.4 | / | -30.1* | 3.5 | -2.2
Cc1cc(Cl)c(S(=O)(=O)N2CCN(c3cccc(C)c3C)CC2)cc1OCC(N)=O | -4.7 | 27.8 | -12.9 | 2.4 | -6.4
COc1cccc(-c2ccc3c(N)c(C(=O)Nc4ccc(Cl)cc4F)sc3n2)c1 | 4.3 | / | -30.6* | 7.5 | -2.1
CCCCC(c1nnnn1CC1CCCO1)N1CCN(c2ccccc2)CC1 (stereo not given) | -3.5 | 7.7 | -2.0 | 4.3 | -5.4
COC(=O)c1ccccc1NC(=O)c1cc2ccccn2n1 | -1.5 | / | -4.9 | 0.2 | -2.9
CC1CCN(C(=S)c2ccc(O)cc2)CC1 | -4.2 | 0.5 | -75.4* | 0.7 | -12.5
Cc1c(OC(C)C(=O)NCCN2CCOCC2)ccc2c3c(c(=O)oc12)CCCC3 (stereo not given) | -1.7 | 3.9 | -0.1 | 3.8 | -1.9
O=C1CS(=O)(=O)C2(C(=O)N(Cc3ccccc3Cl)c3ccccc32)N1c1ccc(F)cc1 (stereo not given) | -1.9 | / | -21.5 | 5.9 | -7.0
CCOCCN1CCN(C2c3ccccc3CSc3ccccc32)CC1 (stereo not given) | -34.3 | -76.2* | / | / | /
CC(=O)Nc1cccc(-c2cn3ccccc3n2)c1 | 1.2 | -16.8 | 2.3 | 0.7 | 12.3
CC1=C(C(=O)OC(C)C)C(c2cccnc2)n2ncnc2N1 (stereo not given) | 0.8 | 9.2 | -34.3* | 0.8 | /
CCCS(=O)(=O)N1CC(=O)N(c2ccc(C)cc2C)C(C)(C(=O)NC2CCCCCC2)C1 (stereo not given) | -3.9 | / | 0.7 | -2.0 | 0.6
COc1cccc(-c2nc(CS(=O)(=O)CC(=O)Nc3ccc(C(C)=O)cc3)c(C)o2)c1 | -1.8 | 0.0 | -9.8 | 0.4 | 0.9
CC(C)CN1Cc2ccccc2Oc2cc(Br)ccc2S1(=O)=O | 5.2 | -62.1* | / | / | /
Cc1cc(-c2nnc3n2N=C(C(C)(C)C)CS3)n[nH]1 | -7.5 | -52.0* | -8.2 | 1.4 | -7.1
CC1(C)CC(NC(=O)c2ccccc2NS(=O)(=O)c2ccc(Br)cc2)CC(C)(C)N1 | -2.1 | -2.2 | / | / | /
CC(C)(C)c1cc(CN2CCOCC2)c(C(=O)O)o1 | -1.4 | -80.6* | -7.5 | 2.7 | -2.9
NC(=O)CC(NC(=O)c1cccc(Br)c1)c1ccc(NC2CCCCCCC2)c([N+](=O)[O-])c1 (stereo not given) | 6.2 | 17.5 | -4.3 | 0.2 | 0.6
Cc1ccc(NC(=O)OC(C)CNC(=O)Oc2cccc(C)c2)cc1 (stereo not given) | 0.7 | 7.5 | -32.2* | 3.2 | -6.1
Cc1cn([C@H]2C[C@H](O)[C@@H](CNC/C=C/c3ccccc3[N+](=O)[O-])O2)c(=O)[nH]c1=O | 73.6* | -23.4 | / | / | /
CC(C)CNC(=O)c1cccc(NC(=O)CSc2ccc(Cl)cc2)c1 | -8.2 | 0.0 | -11.6 | 7.1 | -3.8
O=C1NC(=O)C(=Cc2ccccc2)N1 | 3.2 | 4.9 | / | / | /

From PubChem
